Source: PubChem BioAssay AID453 (PCMD, 2006)
Out of some 63,000 compounds screened, about 75 (0.1%) were called active. The entries come from a sample that favours actives as a whole. A number with no mark means an inactive call. Rule as the data show it: active = inhibition above about 21%; inactive = the rest.

Each molecule was assayed against Cathepsin B (Homo sapiens) (UniProt P07858) (assay: blockers of cathepsin B proteolysis – biochemical, fluorogenic substrate, primary screen (AID 453;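 also: 0% = enzyme with no compound and 100% = no enzyme blank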)). Settings: purified cathepsin B, fluorescence, active compounds read high,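 tested at 10 µM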.

| SMILES | inhibition |
| --- | --- |
| CCOc1cc(C(=O)Nc2ncccn2)cc(OCC)c1OCC | -3.7% |
| Cc1cccc(N2C(=O)SC(N(CC(=O)O)c3cccc(C)c3)C2=O)c1 (centres undefined) | 8.43% |
| Cc1ccc(C(=O)NCC(=O)O)cc1S(=O)(=O)N1CCCCC1 | 6.73% |
| CCOC(=O)C1CCCN(C(=O)C2CCN(c3nnc(-n4cccc4)s3)CC2)C1 (centres undefined) | 5.94% |
| COc1ccccc1CNC(=O)CCCNS(=O)(=O)c1cccc2nsnc12 | 3.57% |
| CCOC(=O)N1CCN(CC(=O)n2c(C)c(C)c3ccccc32)CC1 | -1.09% |
| Cc1ccc(NC(=O)C2CCCN(S(=O)(=O)c3c(C)noc3C)C2)c(C)c1 (centres undefined) | -0.58% |
| OCc1nc(CO)n(Cc2ccccc2)n1 | 5.1% |
| CCCN1CCN(C(=O)Cn2ncc3ccccc32)CC1 | 0.47% |
| CCOC(=O)c1[nH]c2ccccc2c1N=C(C)N(CC)CC | -1.09% |
| COC(=O)CCNc1ccc2c(c1)OCCO2 | -7.3% |
| Fc1ccc(Br)cc1/C=N/n1cnnc1 | 3.66% |
| Cc1cc(NC(=O)Nc2ccccc2)n(-c2ccccc2)n1 | 0.02% |
| N#CCSc1nc2ccccc2c(=O)n1-c1ccccc1 | 5.09% |
| COc1ccc(N2C(=O)C3CCCN3C2c2cccs2)cc1 (centres undefined) | 2.37% |
| CN(Cc1ccccc1)C(=O)CCNC(=O)Cn1cnc2ccccc2c1=O | -3.16% |
| O=C(COC(=O)C12CC3CC(CC(C3)C1)C2)NCc1ccco1 | -3.05% |
| Cc1cccc(N2CCN(C(=O)C3CCN(S(=O)(=O)c4cnc[nH]4)CC3)CC2)c1C | 44.5% (active) |
| CCCCOC(=O)c1[nH]c(C)c(C(=O)OC)c1C | 4.33% |
| CN1CCN(c2nc3c(c(=O)[nH]c(=O)n3C)n2Cc2cccc3ccccc23)CC1 | 5.25% |
| Cc1ccc(-n2c(Cc3cccs3)nnc2SCC(=O)OC(C)C)cc1 | 11.1% |
| CC(C)(C)n1nnnc1C(c1cccs1)N(Cc1cccnc1)CC1CCCO1 (centres undefined) | 3.9% |

| SMILES | inhibition |
| --- | --- |
| COc1ccc2c(c1)C(C)=CC(C)(C)N2C(=O)CNCc1ccc2c(c1)OCO2 | 0.73% |
| Cc1ccc(C(C(=O)NC2CCCCC2)N(C(=O)c2csnn2)C2CC2)o1 (centres undefined) | 4.47% |
| CC1=C2C(=O)OC(c3ccoc3)C2(C)CCC1 (centres undefined) | 0.12% |
| Cc1nnc(N(Cc2ccco2)C(=O)c2ccno2)s1 | -4.93% |
| CCOC(=O)c1c(C)nc(-c2ccccc2)nc1NC(=O)C(C)C | -1.86% |
| CCCSC1=C(C#N)C(c2ccccc2C)C(C(=O)OC)C(=O)N1 (centres undefined) | -3.07% |
| Cc1ccccc1-c1ccc(Nc2ccc(C(=O)N3CCOCC3)cc2)nn1 | 6.18% |
| c1ccc(CCC2=NCCn3cccc32)cc1 | 4.22% |
| Cc1ccccc1C(OCC(O)CN1CCCCC1CCO)c1ccccc1 (centres undefined) | 2.98% |
| CCCOc1ccc(C2C(C(=O)c3ccc(C)o3)=C(O)C(=O)N2CCCn2ccnc2)cc1 (centres undefined) | 2.38% |
| O=c1oc2c(CN3CCCCC3)c(O)ccc2c2c1CCCCC2 | -33.1% |
| Cc1cc(C)c(S(=O)(=O)NCCCN2CCOCC2)cc1Br | 1.5% |
| c1ccc(-n2ncc3c2ncn2c(CSc4nc5ccccc5s4)nnc32)cc1 | -2% |
| CCCOc1ccc(/C(O)=C2/C(=O)C(=O)N(CCN(C)C)C2c2ccc(OC)c(OC)c2)cc1 (centres undefined) | 0.77% |
| CCN(CC)CCCNC(=O)c1cc(-c2cccc(Cl)c2)on1 | 4.03% |
| COc1cc(C2C(C(=O)c3sc(C)nc3C)=C(O)C(=O)N2CCN(C)C)cc(OC)c1OC (centres undefined) | 4.44% |
| O=C(CN1CCOCC1)Nc1ccc(NC(=O)CN2CCOCC2)c(Cl)c1 | 1.81% |
| O=C(Nc1ccccc1)c1cccnc1Nc1ccccc1 | -3.06% |
| Cn1c(=O)c2c(nc(Br)n2CCSc2nc3ccccc3o2)n(C)c1=O | -0.32% |
| CCCC(=O)N1CCc2[nH]c3ccccc3c2C1 | 0.39% |
| CCC(=O)c1ccc(OCC(O)CN2CC(C)OC(C)C2)cc1 (centres undefined) | 1.68% |
| Cc1ccc(CC2CC(=O)N(c3ccc4c(c3)OCCO4)C2=O)cc1 (centres undefined) | 3.98% |

| SMILES | inhibition |
| --- | --- |
| CCOC(=O)N1CCC(NC(=O)CCc2cn(C)c3ccccc23)CC1 | -2.17% |
| CC(=O)Nc1nonc1-c1nc2ccccc2n1Cc1ccccn1 | -4.81% |
| CC(=O)C1=C(O)C(=O)N(c2ccc(S(N)(=O)=O)cc2)C1c1ccccc1F (centres undefined) | -1.52% |
| COc1ccccc1-c1nnc(SCC(=O)N2CC(C)CC(C)C2)o1 (centres undefined) | -0.15% |
| COCCn1c(SCC(=O)Nc2cc(Cl)ccc2OC)nc2c(c1=O)SC(C)C2 (centres undefined) | -1.89% |
| CC(Sc1nncn1C)C(=O)Nc1ccccc1-c1ccccc1 (centres undefined) | -1.58% |
| Cc1ccc2nc(NC(=O)C3CCN(S(=O)(=O)c4ccc5c(c4)oc(=O)n5C)CC3)sc2c1 | 4.26% |
| CC(CCc1ccccc1)NC(=O)c1ccc(Br)o1 (centres undefined) | -4.56% |
| CSc1nsc(SC)c1NC(=O)OC1CCCCC1 | 2.76% |
| CCOC(=O)c1ccc(Nc2cc(C)nc3nc(C)nn23)cc1 | -3.59% |
| CCOc1cc(-c2conc2N)cc(OCC)c1OCC | 0.88% |
| CCOCCOC(=O)C1=C(C)N(C)C(=O)NC1c1ccccc1F (centres undefined) | 1.21% |
| Cc1ccc(F)cc1NC(=O)Cc1nn(C)c(=O)c2ccccc12 | 2.55% |
| CC(C)Oc1ccc(C(=O)Nc2cc(=O)n(C)c(=O)n2C)cc1 | -1.53% |
| O=C(CSc1nnc2ccccn12)c1ccccc1 | 8.89% |
| O=C(COc1ccc(Cl)cc1)Nc1ccccc1CO | -0.12% |
| Cc1cc(NC(=O)CCC(=O)N(c2ccccc2)C(C(=O)NC2CCCC2)c2ccncc2)no1 (centres undefined) | 0.19% |
| COC(=O)C1=C(C)OC(N)=C(C#N)C1c1cc(OC)ccc1OC (centres undefined) | 4.88% |
| CCCCSc1nc2c(c(=O)n1CC)SC(C)C2 (centres undefined) | -3.44% |
| CCCCC(CCC(=O)Nc1ccc(C(=O)OCC)cc1)C(=O)O (centres undefined) | -0.09% |
| COc1cccc(N2CCN(C(=O)C3CCCN(S(=O)(=O)c4cnc[nH]4)C3)CC2)c1 (centres undefined) | -4.17% |
| Cc1cc(=O)oc(C)c1C(=O)NC1CC(C)(C)NC(C)(C)C1 | 5.11% |

| SMILES | inhibition |
| --- | --- |
| CCc1nc(Nc2ccc3nccnc3c2)c2oc3ccccc3c2n1 | -2.31% |
| CCOC(=O)[C@H]1CCC[C@@H](NS(=O)(=O)c2ccc(NC(C)=O)cc2)C1 | 1.14% |
| O=C(C1CCN(S(=O)(=O)c2cnc[nH]2)CC1)N1CCN(Cc2ccc3c(c2)OCO3)CC1 | 5.41% |
| Cc1ccc(Nc2nc(CSc3nnnn3-c3ccccc3)cc(=O)[nH]2)cc1 | 1.57% |
| O=C1N(Cc2ccc3c(c2)OCO3)c2ccccc2C1(O)c1c[nH]c2ccccc12 (centres undefined) | -2.6% |
| Cc1cc(NC(=O)CSc2nnc(-c3ccc(Cl)s3)o2)no1 | 1.24% |
| COCCN(C(=O)CCC(=O)Nc1ccccn1)C(C(=O)NCCC(C)C)c1ccc(OC)cc1 (centres undefined) | -1.72% |
| Cc1ccccc1Nc1nnc(C)c(=O)[nH]1 | -0.9% |
| CN1c2ccccc2-c2nc3ccccc3n2C1c1ccco1 (centres undefined) | -10.8% |
| CCOC(=O)N1CCN(S(=O)(=O)c2cc3c(cc2C)NC(=O)CO3)CC1 | 1.1% |
| CCn1c(COc2ccccc2)nnc1SCC(=O)Nc1ccc2c(c1)OCCO2 | 1.14% |
| CCOc1ccccc1C(=O)NCc1ccco1 | -3.58% |
| CCOC(=O)CCc1c(C)c2ccc(OCc3nn[nH]n3)c(C)c2oc1=O | 1.69% |
| Cc1nc2c(-c3ccc(F)cc3)c(C)nn2c(C)c1CCC(=O)N1CCN(c2ccccn2)CC1 | -0.57% |
| O=c1[nH]c(=O)n(Cc2ccco2)c2c1C(C(F)(F)F)(C(F)(F)F)N=C(c1ccco1)N2 | 3.15% |
| O=C(CN(CC1CCCO1)C(=O)CNS(=O)(=O)c1ccccc1)NCc1ccccc1 (centres undefined) | 6.19% |
| Cc1ccc2c(c1)N(CC(=O)N1CCCc3ccccc31)C(=O)C(C)O2 (centres undefined) | 3.31% |
| CC(C)(C)Oc1ncc(Br)c(OC(C)(C)C)n1 | -1.01% |
| COC(=O)Nc1nc2ccc(Sc3ccccc3)cc2[nH]1 | 4.96% |
| COc1ccc(C2CC(c3ccccc3)Nc3ncnn32)cc1 (centres undefined) | 7.13% |
| Nc1nonc1-c1noc(-c2ccc(Br)o2)n1 | 25% (active) |
| O=C(Nc1ccc2c(c1)nc1n2CCCCC1)c1cc(S(=O)(=O)N2CCOCC2)ccc1Cl | -1.57% |

| SMILES | inhibition |
| --- | --- |
| CCCC(=O)N1c2ccc(-c3csc(N)n3)cc2CC1C (centres undefined) | 1.69% |
| COC(=O)c1ccccc1NC(=O)CN(Cc1ccccc1)S(C)(=O)=O | -3.25% |
| CCC(=O)c1ccc(OCC(O)CN2C(=O)NC(C)(C)C2=O)cc1 (centres undefined) | 2.56% |
| CC1(C)C/C(=C(/C#N)C(N)=O)CCO1 | 9.43% |
| O=S(=O)(NCCOc1cccc2cccnc12)c1ccc(F)cc1 | -0.09% |
| CCCCNc1nc2c(c(=O)n(C)c(=O)n2C)n1Cc1cccc(OC)c1 | 0.69% |
| COc1ccc(/C(O)=C2/C(=O)C(=O)N(CCCN(C)C)C2c2ccccc2)cc1OC (centres undefined) | 0.7% |
| O=c1c(F)cn(C2CCCO2)c(=O)n1Cc1ccccc1Cl (centres undefined) | -1.02% |
| CCCCc1nc2ccccc2c(=O)n1NC(=O)c1c(O)c2cccc3c2n(c1=O)CC3 | -2.29% |
| Cc1ccc(C(=O)Nc2ccc3c(c2)OCO3)cc1S(=O)(=O)N1CCCCC1 | 49.6% (active) |
| C=CCn1c(C2CC(=O)N(c3ccc(C)cc3)C2)nc2ccccc21 (centres undefined) | -1.25% |
| CCCCOC(=O)Nc1nccs1 | 2.38% |
| Cc1ccc2oc(=O)c3cnn(CC(=O)N4CCN(c5ccccn5)CC4)c3c2c1 | 3.28% |
| Nc1nonc1-c1nc2ccccc2n1Cc1ccc(F)cc1 | 73.1% (active) |
| O=C(O)C1CCCCC1C(=O)Nc1ccc(Cl)cc1 (centres undefined) | -2.32% |
| COc1ccc(CCNC(=O)CSc2nnc(CNC(=O)c3cccs3)o2)cc1OC | 1.4% |
| COc1ccc(Cc2nnnn2CC(=O)O)cc1 | -2.08% |
| CCC(c1nnnn1C1CCCC1)N1CCN(C(=O)c2ccco2)CC1 (centres undefined) | 4.25% |
| N#CCCN(CCC#N)c1nnc(-c2ccccc2)s1 | 1.65% |
| COc1c(O)cccc1-c1nnn(CCC(=O)OCC(=O)c2ccccc2)n1 | 0.08% |
| CCOC(=O)c1c(NC(=O)CSc2nnc(CN3CCOCC3)n2C)sc2c1CCCC2 | -0.13% |
